Experimental data as given in PubChem BioAssay.
For part of these data: Measured potencies and affinities stand elsewhere. Active and inactive are the calls of the source.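 Rule for the calls, unless noted: active = primary screen active and over 50% activation in each of two duplicate runs; inactive = the rest.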

Tests used:
[1] = test system: TRPC4 beta (transient receptor potential cation channel C4), mouse; assay: TRPC4 cation channel opening, retest – cell-based, Fluo4 calcium, HEK293 TRPC4beta/mu-opioid, duplicates, 10 µM, confirmation (AID 2426;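 active = fluorescence ratio normalized to control raised more than 50% in primary screen plus both repeat runs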;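 for activation: percent rise of integrated ratio over buffer wells lacking compound which define 0%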); settings: Fluo4 calcium fluorescence, at 10 µM; hits give high values
[2] = test system: transient receptor potential cation channel C4 beta (TRPC4), mouse; assay: TRPC4 cation channel opening, second retest – cell-based, second round, Fluo4, HEK293 TRPC4beta/mu-opioid, 1 µM, confirmation (AID 2461); settings: Fluo4 calcium fluorescence, at 1 µM; hits give high values
[3] = test system: TRPC4 (transient receptor potential cation channel C4 beta), mouse; assay: potentiation of DAMGO EC20 TRPC4 response – cell-based, second round, Fluo-4, HEK293 TRPC4beta/mu-opioid, 1 µM, confirmation (AID 2554;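 active = primary screen hit whose fluorescence ratio, in both repeats, exceeds the weak agonist control mean by 3 SD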); settings: DAMGO EC20, Fluo-4 calcium flux, at 1 µM; hits give high values
[4] = test system: TRPC4 beta (transient receptor potential cation channel C4), mouse; assay: potentiation of DAMGO EC20 TRPC4 response – cell-based, Fluo-4, HEK293 TRPC4beta/mu-opioid, confirmation (AID 2555;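 active = primary screen hit whose calcium fluorescence ratio, in both repeats, exceeds the weak agonist control mean by 3 SD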); settings: DAMGO EC20, Fluo-4 calcium flux, at 10 µM; hits give high values
[5] = target: Short transient receptor potential channel 4 (Mus musculus) (UniProt Q9QUQ5); assay: blockers of DAMGO-evoked TRPC4 calcium flux – cell-based, Fluo4, HEK293 TRPC4beta/mu-opioid, confirmation (AID 2636;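 active = calcium signal cut by more than 3 SD below the full-agonist control yet still positive, in both repeats and the earlier primary screen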); settings: at 10 µM; hits give high values
Chain of Short transient receptor potential channel 4 (Mus musculus) (Q9QUQ5 whole entry, looked up): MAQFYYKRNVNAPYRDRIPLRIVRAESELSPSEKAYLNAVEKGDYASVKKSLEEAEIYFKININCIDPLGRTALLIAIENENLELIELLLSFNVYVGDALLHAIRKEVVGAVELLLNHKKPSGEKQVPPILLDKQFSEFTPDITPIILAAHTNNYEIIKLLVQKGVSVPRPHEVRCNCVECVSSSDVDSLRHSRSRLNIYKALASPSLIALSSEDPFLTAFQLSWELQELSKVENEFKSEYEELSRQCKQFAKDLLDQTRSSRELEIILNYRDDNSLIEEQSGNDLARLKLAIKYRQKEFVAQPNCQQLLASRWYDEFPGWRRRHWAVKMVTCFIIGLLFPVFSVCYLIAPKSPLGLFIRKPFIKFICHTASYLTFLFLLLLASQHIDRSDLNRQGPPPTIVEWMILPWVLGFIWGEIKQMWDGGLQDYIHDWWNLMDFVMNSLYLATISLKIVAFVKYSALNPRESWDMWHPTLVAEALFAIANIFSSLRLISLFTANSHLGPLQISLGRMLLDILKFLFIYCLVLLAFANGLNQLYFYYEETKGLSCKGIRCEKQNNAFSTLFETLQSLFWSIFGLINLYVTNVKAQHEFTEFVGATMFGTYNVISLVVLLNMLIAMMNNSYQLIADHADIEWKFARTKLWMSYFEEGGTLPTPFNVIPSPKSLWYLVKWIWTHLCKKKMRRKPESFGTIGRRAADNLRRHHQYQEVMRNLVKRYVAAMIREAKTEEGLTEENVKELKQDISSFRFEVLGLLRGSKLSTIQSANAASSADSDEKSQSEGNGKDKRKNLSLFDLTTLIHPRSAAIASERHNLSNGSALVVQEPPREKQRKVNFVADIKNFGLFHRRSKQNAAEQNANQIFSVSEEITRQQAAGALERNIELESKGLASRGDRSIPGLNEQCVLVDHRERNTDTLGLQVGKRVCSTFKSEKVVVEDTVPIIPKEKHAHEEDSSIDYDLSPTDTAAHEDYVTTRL

[6] = target: Short transient receptor potential channel 4 (Mus musculus) (UniProt Q9QUQ5); assay: blockers of DAMGO-evoked TRPC4 calcium flux – cell-based, second round, Fluo4, HEK293 TRPC4beta/mu-opioid, 1 µM, confirmation (AID 2637;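 active = calcium signal ratio cut to more than 3 SD under the fully stimulated control mean yet still positive, in both repeats and the primary screen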;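 for inhibition: percent of integrated ratio relative to wells lacking test compound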); settings: at 1 µM; hits give high values
[7] = target: Short transient receptor potential channel 4 (Mus musculus) (UniProt Q9QUQ5); assay: calcium entry via TRPC4 opening agents – cell-based, HEK293 TRPC4/mu-opioid, Fluo-4 calcium, dose response (AID 434937;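 active = primary screen activator hit with a dose response curve and TRPC4 channel activation at any tested dose; inactive = no activation, no dose response, or not a primary hit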)
[8] = target: Short transient receptor potential channel 4 (Mus musculus) (UniProt Q9QUQ5); assay: potentiation of DAMGO-evoked TRPC4 calcium signal – cell-based, HEK293 TRPC4/mu-opioid, Fluo-4 calcium, EC20 DAMGO, dose response (AID 434941;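 active = earlier screen potentiator hit that boosts the TRPC4 ion channel at some dose, with a dose response; inactive = no potentiation, no dose response, or not a prior hit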;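 note: calcium entry triggered by an EC20 dose of DAMGO at the co-expressed mu-opioid receptor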)
[9] = target: Short transient receptor potential channel 4 (Mus musculus) (UniProt Q9QUQ5); assay: block of DAMGO-driven TRPC4 calcium entry – cell-based, HEK293 TRPC4/mu-opioid, Fluo-4 calcium, dose response (AID 434942;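 active = primary screen inhibitor hit that blocks the TRPC4 channel at some tested dose, yielding a dose curve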)
[10] = target: Short transient receptor potential channel 6 (Mus musculus) (UniProt Q61143); assay: TRPC6 blockade by TRPC4 inhibitor hits – cell-based, HEK293, membrane potential dye, duplicate, selectivity assay for TRPC4 inhibitor project, confirmation (AID 434948;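 active = active in primary screen and both duplicates, each dropping signal beyond three positive-control SD with fluorescence still positive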); settings: HEK293 TRPC6, membrane potential dye fluorescence, at 10 µM, stimulated with maximal-effect acetylcholine; hits give high values
Chain of Short transient receptor potential channel 6 (Mus musculus) (Q61143 whole entry, looked up): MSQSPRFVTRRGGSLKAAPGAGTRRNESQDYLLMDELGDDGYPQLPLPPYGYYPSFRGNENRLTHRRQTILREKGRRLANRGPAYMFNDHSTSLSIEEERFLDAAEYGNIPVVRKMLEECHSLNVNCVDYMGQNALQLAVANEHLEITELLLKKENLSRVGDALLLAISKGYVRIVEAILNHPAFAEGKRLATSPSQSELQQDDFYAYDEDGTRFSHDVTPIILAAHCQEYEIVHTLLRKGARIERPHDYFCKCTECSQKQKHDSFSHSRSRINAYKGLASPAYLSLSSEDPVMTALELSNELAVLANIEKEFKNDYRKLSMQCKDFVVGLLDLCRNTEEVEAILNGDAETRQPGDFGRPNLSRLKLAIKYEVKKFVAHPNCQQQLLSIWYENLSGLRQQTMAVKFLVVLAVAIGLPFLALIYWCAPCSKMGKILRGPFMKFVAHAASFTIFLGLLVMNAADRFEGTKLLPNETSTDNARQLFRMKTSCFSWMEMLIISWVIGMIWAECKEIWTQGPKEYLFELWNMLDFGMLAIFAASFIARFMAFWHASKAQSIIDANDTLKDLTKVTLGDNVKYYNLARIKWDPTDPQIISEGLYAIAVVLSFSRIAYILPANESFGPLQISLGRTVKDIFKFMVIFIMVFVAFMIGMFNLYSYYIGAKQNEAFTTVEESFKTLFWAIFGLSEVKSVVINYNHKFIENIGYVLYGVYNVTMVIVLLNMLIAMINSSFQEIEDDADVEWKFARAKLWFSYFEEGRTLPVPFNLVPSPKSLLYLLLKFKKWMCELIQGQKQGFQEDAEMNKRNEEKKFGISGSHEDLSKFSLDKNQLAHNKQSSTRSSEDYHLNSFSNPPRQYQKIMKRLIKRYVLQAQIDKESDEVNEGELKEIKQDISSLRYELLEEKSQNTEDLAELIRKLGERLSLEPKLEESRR

[11] = target: Short transient receptor potential channel 6 (Mus musculus) (UniProt Q61143); assay: TRPC6 opening by TRPC4 activator hits – cell-based, HEK293, membrane potential dye, duplicate, selectivity assay for TRPC4 activator project, confirmation (AID 434950;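 active = membrane potential signal rise above negative control mean plus 3 SD in both duplicates, also active in the earlier TRPC4 screen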); settings: HEK293 TRPC6, membrane potential fluorescence, at 10 µM; activation: hits give high values; outcome: activation
[12] = target: Short transient receptor potential channel 6 (Mus musculus) (UniProt Q61143); assay: positive modulators of mouse TRPC6 channel – HEK293 cells, membrane potential dye, duplicate, selectivity assay for TRPC4 potentiator project, confirmation (AID 434952;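 active = compound raising the membrane signal above positive-control mean plus 3 SD in both repeats, and a primary screen hit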); settings: HEK293 TRPC6, membrane potential dye fluorescence, at 10 µM, maximal acetylcholine added after compound; hits give high values
[13] = target: Short transient receptor potential channel 4 (Mus musculus) (UniProt Q9QUQ5); assay: calcium flux activators in TRPC4/5HT1a cells, counter-screen for TRPC4 activator project, cell-based, second counter screen, HEK293 TRPC4/5HT1a, Fluo-4 (AID 434977;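 active = calcium signal rise above buffer-control mean plus 5 SD in both duplicates, and also a hit in the primary screen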;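 for activation: plate controls were assay buffer for no effect and maximal serotonin response for full effect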); settings: Fluo-4 calcium flux, at 10 µM; hits give high values
[14] = serotonin-gated TRPC4 signal block – cell-based, second counter screen, HEK293 TRPC4/5HT1a, Fluo-4, counter-screen for TRPC4 inhibitor project, confirmation (AID 434978;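 active = primary screen active whose calcium signal fell more than 3 SD beyond the full-serotonin control mean in both duplicate plates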;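 note: serotonin given first at submaximal then at maximal dose after compound preincubation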); settings: Fluo-4 calcium flux, at 10 µM, serotonin added to trigger calcium flux; hits give high values
[15] = test system: TRPC4 (mouse), co-expressed with 5HT1a in HEK293; assay: enhancement of serotonin-evoked TRPC4 response – cell-based, second counter screen, HEK293 TRPC4/5HT1a, Fluo-4, counter-screen for TRPC4 potentiator project, confirmation (AID 434979;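 active = signal rise over 3 SD above mean of control wells given weak agonist, in both repeats and first screen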); settings: Fluo-4 calcium flux, at 10 µM, serotonin added at its EC20 dose; hits give high values
[16] = nonspecific calcium rise without TRPC4 – cell-based, HEK293 mu-opioid receptor line, counter-screen for TRPC4 activator project, confirmation (AID 449723;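 active = hit in primary screen, with calcium signal over 5 SD above buffer well mean in both duplicates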;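 note: counter screen cells carry the mu-opioid receptor alone and lack TRPC4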); settings: HEK293 mu-opioid cells, Fluo-4 calcium fluorescence, at 10 µM; hits give high values
[17] = nonspecific potentiation of DAMGO calcium response – cell-based, HEK293 mu-opioid receptor line, counter-screen for TRPC4 allosteric potentiator project, confirmation (AID 449724;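 active = calcium signal rise more than 3 SD above the low-dose agonist control mean, in both duplicate plates and the primary screen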); settings: HEK293 mu-opioid receptor cells, Fluo-4 calcium flux, at 10 µM, compound added before EC20 DAMGO stimulus; hits give high values

COc1cc(/C=C2/SC(=O)NC2=O)ccc1OCc1ccccc1
inactive: outcome [1] | outcome [2] | outcome [3] | outcome [4] | outcome [5] | outcome [6] | outcome [7] | outcome [8] | outcome [9] | outcome [10] | outcome [11] | outcome [12] | outcome [13] | outcome [14] | outcome [15] | outcome [16] | outcome [17]

CCOC(=O)c1cnc2ccc(Cl)cc2c1NCCN(C)C
inactive: outcome [1] | outcome [2] | outcome [3] | outcome [4] | outcome [5] | outcome [6] | outcome [7] | outcome [8] | outcome [9] | outcome [10] | outcome [11] | outcome [12] | outcome [13] | outcome [14] | outcome [15] | outcome [16] | outcome [17]

CCOP(=O)(c1ccccc1)c1nc(-c2ccccc2Cl)oc1N1CCCCC1 (stereo not given)
inactive: outcome [1] | outcome [2] | outcome [3] | outcome [5] | outcome [6] | outcome [7] | outcome [8] | outcome [9] | outcome [10] | outcome [11] | outcome [12] | outcome [13] | outcome [14] | outcome [16] | outcome [17]
active: potentiation [4] 23% | potentiation [15] 30.9%

Cc1cc(C)cc(N(CC(=O)Nc2ccc(C)cc2Cl)S(=O)(=O)c2c(C)[nH]c(=O)[nH]c2=O)c1
active: potentiation [4] 23% | potentiation [15] 78.6%
inactive: outcome [1] | outcome [2] | outcome [3] | outcome [5] | outcome [6] | outcome [7] | outcome [8] | outcome [9] | outcome [10] | outcome [11] | outcome [12] | outcome [13] | outcome [14] | outcome [16] | outcome [17]

COc1cc(OC)c2c(-c3ccccc3)cc(=O)oc2c1C(CCN1CCCCC1)c1ccc(N(C)C)cc1 (stereo not given)
inactive: outcome [2] | outcome [3] | outcome [4] | outcome [5] | outcome [6] | outcome [7] | outcome [8] | outcome [9] | outcome [10] | outcome [11] | outcome [12] | outcome [14] | outcome [15] | outcome [16] | outcome [17]
active: activation [1] 82% | activation [13] 38.3%

Cc1cc(C)cc(NC(=O)c2nnn(Cc3cc(C)ccc3C)c2N)c1
inactive: outcome [1] | outcome [2] | outcome [3] | outcome [5] | outcome [6] | outcome [7] | outcome [8] | outcome [9] | outcome [10] | outcome [11] | outcome [12] | outcome [13] | outcome [14] | outcome [16] | outcome [17]
active: potentiation [4] 16% | potentiation [15] 27.4%

CCOC(=O)c1cc(=O)n(Cc2ccccc2C)c2ccccc12
active: potentiation [4] 74% | potentiation [15] 48.4%
inactive: outcome [1] | outcome [2] | outcome [3] | outcome [5] | outcome [6] | outcome [7] | outcome [8] | outcome [9] | outcome [10] | outcome [11] | outcome [12] | outcome [13] | outcome [14] | outcome [16] | outcome [17]

COc1ccc(Cc2noc(CN(C)CC3CCN(Cc4ccccc4)CC3)n2)cc1OC
inactive: outcome [1] | outcome [2] | outcome [3] | outcome [4] | outcome [5] | outcome [6] | outcome [7] | outcome [8] | outcome [9] | outcome [10] | outcome [11] | outcome [12] | outcome [13] | outcome [14] | outcome [15] | outcome [16] | outcome [17]

CCCCCCCCCCOC(=O)Cn1c(COc2ccccc2)[n+](C)c2ccccc21
inactive: outcome [1] | outcome [2] | outcome [3] | outcome [4] | outcome [5] | outcome [6] | outcome [7] | outcome [8] | outcome [9] | outcome [10] | outcome [11] | outcome [12] | outcome [13] | outcome [14] | outcome [15] | outcome [16] | outcome [17]

O=C(COC(=O)c1nc(Cl)ccc1Cl)c1ccccc1Cl
inactive: outcome [1] | outcome [2] | outcome [3] | outcome [4] | outcome [5] | outcome [6] | outcome [7] | outcome [8] | outcome [9] | outcome [10] | outcome [11] | outcome [12] | outcome [13] | outcome [14] | outcome [15] | outcome [16] | outcome [17]

COc1cc(COCC(O)CN2CCN(CCN3C(=O)c4cccc5cccc(c45)C3=O)CC2)cc(OC)c1OC (stereo not given)
inactive: outcome [1] | outcome [2] | outcome [3] | outcome [4] | outcome [5] | outcome [6] | outcome [7] | outcome [8] | outcome [9] | outcome [10] | outcome [11] | outcome [12] | outcome [13] | outcome [14] | outcome [15] | outcome [16] | outcome [17]

Cc1c(N2C(=O)/C(=C\C3CC=CCC3)SC2=S)c(=O)n(-c2ccccc2)n1C (stereo not given)
inactive: outcome [1] | outcome [2] | outcome [3] | outcome [4] | outcome [5] | outcome [6] | outcome [7] | outcome [8] | outcome [9] | outcome [10] | outcome [11] | outcome [12] | outcome [13] | outcome [14] | outcome [15] | outcome [16] | outcome [17]

CCCNc1nc2ccccc2n2c(C)nnc12
active: inhibition [5] 73% | inhibition [6] 39%
inactive: outcome [1] | outcome [2] | outcome [3] | outcome [4] | outcome [7] | outcome [8] | outcome [9] | outcome [10] | outcome [11] | outcome [12] | outcome [13] | outcome [14] | outcome [15] | outcome [16] | outcome [17]

CCc1cc2c3c(c(=O)oc2cc1OCC(=O)OC)CCCC3
inactive: outcome [1] | outcome [2] | outcome [3] | outcome [4] | outcome [5] | outcome [6] | outcome [7] | outcome [8] | outcome [9] | outcome [10] | outcome [11] | outcome [12] | outcome [13] | outcome [14] | outcome [15] | outcome [16] | outcome [17]

Cc1ccnc(NC(=O)COC(=O)C23CC4CC(CC(C4)C2)C3)n1
active: potentiation [4] 128% | potentiation [15] 104%
inactive: outcome [1] | outcome [2] | outcome [3] | outcome [5] | outcome [6] | outcome [7] | outcome [8] | outcome [9] | outcome [10] | outcome [11] | outcome [12] | outcome [13] | outcome [14] | outcome [16] | outcome [17]
